Results filed as inconclusive are left out. Where a call stands in place of a potency, no number is given. Activity calls are given as the source filed them. The call rests on the fitted dose curve; in most records, active means well fitted inhibition curve with a large enough effect; inconclusive means small, poorly fitted or top-dose-only effect; inactive means no such curve, though single readings can be large or run the other way.
How the values were obtained:
[1] = test system: Zika virus NS2B-NS3 protease (unlinked complex); assay: Primary screen GU Rhodamine qHTS for Zika virus inhibitors: Unlinked NS2B-NS3 protease assay (AID 1347159); further: nearly all actives have a fitted effect of over 60% in size
Summary of the method: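 A qHTS format was used, with compound concentrations ranging up to 114 microM. Each compound was preincubated with 25 nM NS2B-NS3 protease, and the substrate was then added at 1.5 microM. Curves were fitted with a 4-parameter Hill model.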

[2] = test system: Zika virus NS2B-NS3 protease (linked construct); assay: Primary screen NINDS Rhodamine qHTS for Zika virus inhibitors (AID 1347160); further: nearly all actives have a fitted effect of over 55% in size
Summary of the method: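 Kinetic fluorescence (Ex 480 nm, Em 540 nm) over 15 min with 1.5 microM Rhodamine110 peptide and 25 nM linked protease.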

Compound	Potency [1]	Potency [2]
CC(C)C[C@@H](C(=O)N[C@@H](Cc1ccc(OCc2ccccc2)cc1)C(=O)NC(C)(C)C)N(C)Cc1ccc(C(C)(C)C)cc1	inactive	inactive
CNCCN1CCC(c2cc(CN(C)C(=O)c3cccc(Oc4ccccc4)c3)ccn2)CC1	inactive	inactive
Cc1c(NC(=O)OCC2COCCN2)cn2ncnc(Nc3ccc4c(cnn4Cc4cccc(F)c4)c3)c12 (centres undefined)	inactive	inactive
C[C@@H]1O[C@@H](O[C@H]2[C@H](O[C@H]3CC[C@@]4(C)C(CC[C@]5(C)C4C=C[C@]46OC[C@@]7(CCC(C)(C)C[C@H]74)[C@@H](O[C@@H]4O[C@@H](C)[C@H](O)[C@@H](O)[C@H]4O)C[C@]65C)[C@]3(C)CO)O[C@H](CO)[C@@H](O)[C@@H]2O[C@@H]2O[C@H](CO)[C@@H](O)[C@H](O)[C@H]2O)[C@H](O)[C@H](O)[C@H]1O (some centres undefined)	inactive	inactive
CC(=O)O[C@@H]1[C@@H](O)[C@H](O[C@@H]2[C@@H](O)[C@@H](O)[C@H](O[C@H]3[C@H](O[C@H]4[C@H](O[C@H]5CC[C@@]6(C)C(CC[C@]7(C)C6CC=C6[C@@H]8CC(C)(C)CC[C@]8(C(=O)O)CC[C@]67C)[C@]5(C)CO)O[C@H](CO)[C@@H](O)[C@@H]4O)OC[C@@H](O)[C@@H]3O)O[C@H]2C)OC[C@H]1O (some centres undefined)	inactive	inactive
COc1cc(Br)c(S(=O)(=O)Nc2ccc(Cl)c(O[C@@H]3CCN(C)C3)c2)cc1OC	inactive	inactive
CNc1cc2[nH]c(=O)n(-c3ccc(NC(=O)NS(=O)(=O)c4ccc(Cl)s4)cc3)c(=O)c2cc1F	inactive	inactive
